A selection: hits, their analogues and other compounds. The true share with any hit is near 1.1%.
HTR5A inv ag = HTR5A inverse agonists in luminescence cell assay, primary screen, counter-screen for OPRM1-OPRD1 heterodimer inverse agonist project, full-deck HTS. HTR5A cell line, inverse agonism. inhibition, % at 9.3 µM. 340,000 compounds, 0.083% hits. AID 504634, 2011. 5-hydroxytryptamine receptor 5A (Homo sapiens), P47898; in the data active = inhibition mostly above about 23%, no sharp cut-off; inactive = mostly below about 18%;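 also: 0% = cells with DMSO and 100% = no-cell wells with DMSO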
OPRM1-OPRD1 ag = agonists of OPRM1-OPRD1 heterodimerization, primary screen, cell-based, luminescence. AID 504326, 2011. 340,000 compounds, 0.3% hits. cells. Mu-type opioid receptor (Homo sapiens) + Delta-type opioid receptor (Homo sapiens), …. activation, % at 9.3 µM;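 also: 0% = vehicle-treated cells and 100% = reference agonist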
Target sequence (P35372 whole entry, looked up): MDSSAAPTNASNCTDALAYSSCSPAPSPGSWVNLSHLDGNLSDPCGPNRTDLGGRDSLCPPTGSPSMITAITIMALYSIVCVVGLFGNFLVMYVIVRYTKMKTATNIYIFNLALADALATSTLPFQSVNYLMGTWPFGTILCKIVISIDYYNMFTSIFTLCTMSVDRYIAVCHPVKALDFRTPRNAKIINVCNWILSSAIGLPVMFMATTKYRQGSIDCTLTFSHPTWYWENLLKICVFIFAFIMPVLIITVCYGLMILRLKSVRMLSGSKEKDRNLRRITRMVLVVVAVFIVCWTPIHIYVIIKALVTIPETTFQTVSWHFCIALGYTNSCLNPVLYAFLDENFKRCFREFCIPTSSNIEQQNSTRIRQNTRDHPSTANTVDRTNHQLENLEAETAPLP
Target sequence (P41143 whole entry, looked up): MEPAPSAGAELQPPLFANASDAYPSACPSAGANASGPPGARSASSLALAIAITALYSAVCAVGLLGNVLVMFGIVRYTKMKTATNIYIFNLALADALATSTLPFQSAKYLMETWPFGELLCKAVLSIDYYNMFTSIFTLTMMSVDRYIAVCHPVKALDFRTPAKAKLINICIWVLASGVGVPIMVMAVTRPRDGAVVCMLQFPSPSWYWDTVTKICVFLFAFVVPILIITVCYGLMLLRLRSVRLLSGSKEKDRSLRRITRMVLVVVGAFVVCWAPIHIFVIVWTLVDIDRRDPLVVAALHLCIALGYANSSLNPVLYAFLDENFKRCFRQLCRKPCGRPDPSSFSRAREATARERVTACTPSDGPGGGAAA
MOR-DOR inv ag = inverse agonists of MOR-DOR heterodimerization, primary screen, cell-based, luminescence; 340,000 compounds, 0.21% hits; inhibition, % at 9.3 µM; Mu-type opioid receptor (Homo sapiens) + Delta-type opioid receptor (Homo sapiens), …; AID 504357, 2011; cell-based MOR-DOR heterodimer luminescence, inverse agonism; in the data active = inhibition above about 22%, passing the limit was not always enough;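 also: 0% = cells with DMSO and 100% = wells without cells with DMSO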
HTR5A ag ctr = HTR5A agonists in luminescence cell assay, primary screen, counter-screen for OPRM1-OPRD1 heterodimer agonist project, full-deck HTS; cell-based; activation, % at 9.3 µM; 340,000 compounds, 0.61% hits; AID 504692, 2011; in the data active = activation mostly above about 9.5%, no sharp cut-off; inactive = mostly below about 7.6%;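 also: 0% = cells with vehicle only and 100% = reference agonist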
MOR-DOR ag conf = agonists of MOR-DOR heterodimerization, confirmation, cell-based, luminescence. shares compounds with OPRM1-OPRD1 ag. cells, luminescence complementation. activation, % at 9.3 µM. 830 compounds, 45% hits. AID 504904, 2011;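 also: 0% = vehicle-treated cells and 100% = reference agonist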
HTR5A ag ctr2 = HTR5A agonists in cells, counter-screen for OPRM1-OPRD1 heterodimer agonist project, cell-based, luminescence | shares compounds with OPRM1-OPRD1 ag | HTR5A agonist counterscreen | activation, % at 9.3 µM | 830 compounds, 8% hits | AID 504905, 2011; in the data active = activation above about 17%;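 also: 0% = vehicle-treated cells and 100% = reference agonist response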
Active calls of the source: *; i = inactive; / = no result shown. Rule as the data show it, unless noted: active = activation above about 18%; inactive = the rest.

SMILES	HTR5A inv ag	OPRM1-OPRD1 ag	MOR-DOR inv ag	HTR5A ag ctr	MOR-DOR ag conf	HTR5A ag ctr2
Cc1ccccc1Cn1c(O)c(N=NC(=S)Nc2ccccc2F)c2ccccc21	1	18*	-91	1	76*	3
NCCc1nnc(SCc2ccccc2)o1	4	-1	6	-2	/	/
CCOC(=O)c1cc(NC(=O)c2cc(C)on2)cc(C(=O)OCC)c1	-8	22*	-119	8	3	3
CCCOc1ccc(CNC(=O)C2CCN(c3nnc(N4CCCC4=O)s3)CC2)cc1	-5	1	-3	-2	/	/
CCOc1ccc(S(=O)(=O)N/N=C(\C)c2ccc(OC)cc2OC)cc1	-13	-3	14	11	/	/
CCOC(=O)C1(CC2CC2)CCN(Cc2cnc(N(C)C)s2)CC1	-26	35*	-182	-2	1	3
CCCCNC(=S)NNC(=O)CCn1cc(C)cn1	20	-2	11	-2	/	/
COc1cc(C(=O)N2CCN(S(=O)(=O)c3ccc(Cl)cc3)CC2)ccc1OCC(=O)N1CCOCC1	-7	-1	6	3	/	/
CCOc1ccc(S(=O)(=O)Nc2ccc(Cl)cn2)c(C)c1C	-3	3	-12	1	/	/
COc1ccc(C=NNc2nc3ccccc3s2)cc1	0	2	-10	0	/	/
CC1=NN(c2ccc(C)c(C)c2)C(=O)C1C(c1cccc(O)c1)C1C(=O)N(c2ccc(C)c(C)c2)N=C1C (stereo not drawn)	-11	1	-5	6	/	/
Cc1sc(NC(=S)NC(=O)C2CCCCC2)c(C(N)=O)c1C	-2	19*	-128	-1	21*	0
CSC(=Nc1ccccc1)N=C(SCc1ccccc1)N(C)C	-41	76*	-333	11	38*	0
CNC[C@H](Cc1ccccc1)NC[C@@H](Cc1cccc2ccccc12)NCCc1ccc(C)cc1	-11	30*	-167	1	4	-1
CN(CC(=O)Nc1ccc(F)c(F)c1F)C(=O)c1ccc2c(c1)NC(=O)CS2	-26	1	-4	11	/	/
CCc1ccc(-c2nn(-c3cc(Cl)ccc3[N+](=O)[O-])c(=O)c3ccccc23)cc1	3	-2	9	3	/	/
Cc1c(NCc2cc(Cl)cc(Cl)c2O)c(=O)n(-c2ccccc2)n1C	4	0	-1	-3	/	/
CCN(CC)CC#CCOC(c1ccccc1)c1ccccc1	-10	1	-7	2	/	/
Cn1nc(C(=O)OCC(=O)N2CCc3ccccc32)c2ccccc2c1=O	-7	-2	13	2	/	/
O=C(CN1C(=O)c2ccccc2C1=O)OCC(=O)N1CCN(c2ccccc2)CC1	-10	1	-5	3	/	/
COC(=O)c1ccc(COC(=O)c2ccc(CS(=O)(=O)c3ccc(C)cc3)cc2)cc1	11	2	-12	-2	/	/
CCCOc1ccc(C(=O)Nc2ccc(N3CCN(C(=O)c4ccco4)CC3)cc2)cc1	3	23*	-119	0	1	-6
Cc1ccc2sc(N(CCCN(C)C)C(=O)c3ccc(S(=O)(=O)N(C)C4CCCCC4)cc3)nc2c1C	5	31*	-163	-2	49*	22*
COc1ccc(C2CC(c3cccs3)=NN2C(=O)CSc2nc(=O)n3ccccc3n2)cc1 (stereo not drawn)	-4	4	-24	1	/	/
Cc1ccc(C)c(-n2cc(CNC(C)Cn3cncn3)c(-c3ccccc3)n2)c1 (stereo not drawn)	-13	39*	-201	-7	36*	3
SMILES	HTR5A inv ag	OPRM1-OPRD1 ag	MOR-DOR inv ag	HTR5A ag ctr	MOR-DOR ag conf	HTR5A ag ctr2
O=C(Nc1ccccc1N1CCOCC1)c1ccc2c(c1)C(=O)N(Cc1ccncc1)C2=O	-14	-2	12	12	/	/
CC(NCc1cc(Br)ccc1OCC(=O)NCc1ccccc1)c1ccccc1 (stereo not drawn)	-2	33*	-169	1	19*	4
CCOC(=O)C1(CCc2ccccc2)CCN(Cc2ccc(OC)cc2)CC1	3	129*	i	-1	7	8
COc1cc(Nc2ccc(C(=O)O)cc2[N+](=O)[O-])cc(OC)c1	10	-1	9	-5	/	/
Cc1nn(-c2ccc(Cl)cc2)c(=O)c2ccccc12	10	-3	17	-4	/	/
COc1cc(C2C(C#N)=C(N)N(c3sc4c(c3C#N)CCCC4)C3=C2C(=O)CC(C)(C)C3)cc(OC)c1OC (stereo not drawn)	-2	58*	-360	0	45*	4
CCOC(=O)C1(CC2CC2)CCN(Cc2cc(Cl)c(O)c(OC)c2)CC1	-8	6	-29	0	/	/
COc1cc(CC(NC(C)=O)C(=O)NC2CCN(c3nc(OC)nc(OC)n3)CC2)cc(OC)c1 (stereo not drawn)	-5	-2	9	2	/	/
COc1ccc(C2Nc3ccccc3C(=O)N2c2ccccc2)cc1CSc1ccccn1 (stereo not drawn)	-3	27*	-139	0	28*	-2
CCN(Cc1ccccc1)S(=O)(=O)c1ccc(C(=O)N(CCCN(C)C)c2nc3ccc(F)cc3s2)cc1	-1	412*	i	4	0	2
Cn1c(-c2c(N)n(-c3ccccc3)c3nc4ccccc4nc23)nc2ccccc21	2	19*	-95	-1	26*	0
Cc1cc(/C=C2/C(=O)NN(c3ccccc3)C2=O)c(C)n1-c1ccc(O)cc1	9	61*	-314	-3	50*	-5
O=C(O)CCn1[nH]c(=O)c2ccccc2c1=O	-29	-3	16	0	/	/
Cc1ccc(C2(O)CN(c3ccccc3C)C3=[N+]2CCS3)cc1 (stereo not drawn)	12	349*	i	5	373*	1
Cc1ccc(SCC(=O)Nc2ccc(-c3nc4ccccc4[nH]3)cc2)cc1	-27	34*	-206	10	29*	9
Cc1cc(Cl)ccc1OCC(=O)N[C@@H](Cc1ccccc1)c1nc2ccccc2[nH]1	-25	24*	-128	6	44*	2
CCOC(=O)N1CCC(NC(=O)CCS(=O)(=O)c2ccc3c(c2)CCN3C(C)=O)CC1	-14	0	-1	0	/	/
CN(C)CCCN(C(=O)c1ccc(S(=O)(=O)N(C)C2CCCCC2)cc1)c1nc2ccc(F)cc2s1	13	327*	i	4	121*	2
Cc1ccc(CC(=O)NCC(c2ccco2)N(C)C)cc1C (stereo not drawn)	15	69*	-387	-6	56*	1
Cn1c(CN2CCN(c3cccc(Cl)c3)CC2)nc2ccccc21	11	29*	-141	3	124*	2

Bioassay records as filed in PubChem BioAssay.
